Screens from PubChem.
Sampled rows, rich in hits. Any-hit rate of the full collection: about 5.3%.
PNC inhibitor: perinucleolar compartment assembly inhibition; PC3M PTB-GFP, PNC prevalence imaging, 16 h; hits give low values; activity change (PNC), negative = inhibition, % at 10 µM; hit rate 3.1% among 140,000; AID 2417;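 active means readout at or below -70, meaning at least 70% loss of cells showing the perinucleolar compartment, a nuclear body marking cancer cells; inconclusive means readout between -30 and a set limit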;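 further: plate controls were DMSO wells for no effect and camptothecin positive control wells for full effect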
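Compounds are pinned in duplicate onto adhered PC3M cells stably expressing GFP-tagged PTB and incubated 16 h at 37 C. Cells are then fixed, nuclei stained with Hoechst, and PNC-positive cells counted.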
IMPase inh: IMPase inhibition in cells; CHO-M1 cells, IP1 accumulation, HTRF TR-FRET ratio; inhibition (IP1 accumulation), % at 46.1 µM; 120,000 tested, under 10 active; AID 901; active means well fitted curve in the direction sought with a large enough effect in the signal ratio, not every such curve was filed as active; inconclusive means small, poorly fitted or top-dose-only effect, or a change in a side signal; inactive means no such curve, though single readings can be large or run the other way; the % refers to the signal ratio;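 further: cells stimulated with carbachol in lithium chloride buffer; plate controls were DMSO basal wells for no effect and reference inhibitor wells for full effect; higher means more IMPase inhibition seen as more IP1 and lower FRET ratio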
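CHO-M1 cells (CHO stably expressing M1 receptor), compound up to 46 uM final, stimulated with carbachol (50 uM as added) in buffer with 50mM LiCl, pH 7.4, 30 min at 37C. Cytosolic IP1 read by TR-FRET; AC50 from Hill fits.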
ALOX15B inhib: 15-hLO-2 (ALOX15B) enzyme inhibition; purified 15hLO-2, xylenol orange hydroperoxide absorbance; Potency, µM (highest dose often 57.1 µM), without a hit: at the highest dose activity change, negative = inhibition, hits mostly inhibitors; hit rate 0.56% among 110,000; AID 881; further: potency means the concentration at half of the fitted maximal effect; nearly all actives have a fitted effect of over 60% in size
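Purified human 15hLO-2 (50 nM final) preincubated with compounds 15 min at room temperature in 25 mM Hepes pH 7.5, 0.01% Triton X-100, then 45 uM arachidonic acid added for 90 min; hydroperoxide detected via ferrous/xylenol orange, 573/405 nm absorbance ratio.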
12-hLO inh: blocks human 12-lipoxygenase activity; P18054; purified 12-hLO, xylenol orange hydroperoxide absorbance; Potency, µM (titrated, usually from 57.1 µM), inactives show at the top dose activity change, negative = inhibition, most hits filed as inhibitors; hit rate 0.12% among 150,000; further: potency means the concentration at half of the fitted maximal effect; nearly all actives have a fitted effect of over 55% in size
Target sequence (P18054 whole entry, looked up): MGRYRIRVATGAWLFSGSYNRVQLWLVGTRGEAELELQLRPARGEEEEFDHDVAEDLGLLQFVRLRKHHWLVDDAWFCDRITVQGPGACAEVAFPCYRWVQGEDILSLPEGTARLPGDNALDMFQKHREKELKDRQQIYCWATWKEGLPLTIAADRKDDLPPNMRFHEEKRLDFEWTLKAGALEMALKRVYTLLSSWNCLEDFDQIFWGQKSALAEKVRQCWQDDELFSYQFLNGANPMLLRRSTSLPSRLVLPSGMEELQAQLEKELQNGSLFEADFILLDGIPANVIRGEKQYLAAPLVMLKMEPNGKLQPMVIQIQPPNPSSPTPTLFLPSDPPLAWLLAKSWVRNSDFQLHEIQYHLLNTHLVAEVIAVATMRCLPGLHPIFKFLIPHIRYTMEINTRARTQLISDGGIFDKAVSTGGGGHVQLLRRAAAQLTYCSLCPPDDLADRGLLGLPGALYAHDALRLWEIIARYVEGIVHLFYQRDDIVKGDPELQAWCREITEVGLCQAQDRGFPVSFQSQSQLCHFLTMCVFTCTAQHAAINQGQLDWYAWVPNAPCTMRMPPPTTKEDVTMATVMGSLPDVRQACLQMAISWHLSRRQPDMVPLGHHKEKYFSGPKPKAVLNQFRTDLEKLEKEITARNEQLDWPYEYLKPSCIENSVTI
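150 nM 12hLO, 25 mM Hepes pH 7.0 + 0.01% Triton X-100; cpd preinc 15 min RT; 40 uM arachidonic acid, 30 min RT; Fe-XO 30 min; A573/A405 ratio as read-out.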
HPGD inh: HPGD (human) dehydrogenase inhibition. P15428. purified HPGD, NADH fluorescence kinetic, PGE2 substrate. Potency, µM, for inactives: at the highest dose activity change, negative = inhibition, most hits filed as inhibitors. hit rate 4.3% among 150,000; active means well fitted inhibition curve with a large enough effect, not every such curve was filed as active; inconclusive means small, poorly fitted or top-dose-only effect, or another doubt; inactive means no such curve, though single readings can be large or run the other way; further: potency means the concentration at half of the fitted maximal effect
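NADH formation kinetics: reaction with 30 uM PGE2 and 1 mM NAD+ (final), 20 nM enzyme, Tris-HCl pH 8 with Tween 20, after 15 min compound preincubation at room temperature. Fluorescence change, last versus first of five reads.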
IMPase Li inh: membrane-permeable IMPase blocker, potentiated with lithium; CHO-M1 cells, IP1 TR-FRET (IP-One), carbachol + lithium; Potency, µM (series often up to 59.4 µM), without a hit: top-dose activity, negative = IMPase inhibition, usual class: inhibitors; AID 1457; hit rate 0.35% among 210,000;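 further: IP1 builds up when IMPase is blocked and the TR-FRET signal falls; potency means the concentration at half of the fitted maximal effect; plate controls were basal vehicle for no effect and high inhibitor control for full effect; nearly all actives have a fitted effect of over 50% in size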
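CHO cells stably expressing M1 receptor (2000/well) were cultured 16–30 h, then exposed to compounds with a small lithium addition for 30 min at 37C. IP1 was measured by TR-FRET competition; AC50 from Hill fits.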
Numbers without * were called inactive; ? = inconclusive; / = not tested or not shown; [ ] = remark or other dose. Unless noted, the call rests on the fitted dose curve; in most records, active means well fitted curve in the direction sought with a large enough effect; inconclusive means small, poorly fitted or top-dose-only effect, or another doubt; inactive means no such curve, though single readings can be large; an effect the other way counts as inactive or inconclusive. Unless noted, on the % scale 0 is the no-effect control and ±100 the full control effect.

SMILES	PNC inhibitor	IMPase inh	ALOX15B inhib	12-hLO inh	HPGD inh	IMPase Li inh
Cc1ccc(-c2nc3ccccc3c(C(=O)NCc3cccs3)c2C)cc1	-8.7	3.8	-2.4%	0.4%	-26.6%	55.3%[38.3 µM]
CCCCC(=O)Nc1sc(C(=O)N(CC)CC)c(C)c1C(=O)OC	-100.0*	0.6	/	-4.0%	2.51µM*	7.2%
CCOC(=O)c1c(NC(=O)c2ccccc2Br)sc2c1CCc1ccccc1-2	34.1	-4.5	-23.1%	0.7%	14.1µM*	33.4%[38.3 µM]
O=C(Nc1nc2c(s1)CCCC2)c1cccnc1	31.6	4.8	4.3%	4.6%	-9.8%	51.8%[38.3 µM]
Cc1cccc(NC(=S)N/N=C/c2c[nH]c3ccccc23)c1	-82.3*	/	/	?	-20.1%	-3.9%
Cc1ccc(N(CC(=O)NCc2cccs2)S(=O)(=O)c2cccs2)cc1	-83.5*	6.4	18.9%	9.1%	-11.8%	5.9%[38.3 µM]
COCCN(CCOC)c1nc(C)nc2c1nc(-c1ccccc1)n2CCN1CCCC1	/	/	22.7%	-2.1%	?	-1.9%
COc1ccccc1Nc1ncccc1C(=O)O	-100.0*	6.6	-3.6%	9.2%	-6.1%	-2.4%[38.3 µM]
Cc1cc(NC(=S)N(CCCN2CCOCC2)Cc2ccco2)ccc1Cl	-118.2*	/	/	4.6%	-15.8%	4.4%
CCN(CC)S(=O)(=O)c1cc(NC(=O)CSc2nc3c(cc2C#N)C(=O)CC(C)(C)C3)ccc1C	-96.0*	/	/	-3.0%	-6.8%	-16.3%
COc1cc(C(=S)N2CCC(C)CC2)ccc1O	5.2	7.5	?	-6.4%	14.1µM*	30.5%[38.3 µM]
CCN1CNC(=S)N(C(C)c2ccccc2)C1 (stereo not drawn)	28.5	1.4	/	0.4%	2.1%	-6.7%
CN(C)CCNC(=O)c1ccc(-c2nn(C)c(=O)c3ccccc23)cc1	?	-6.6	-0.1%	5.0%	20µM*	25.3%[38.3 µM]
Cc1ccc(/C=N/n2c(=O)c(C(C)(C)C)nn3cnnc23)cc1	-94.1*	-11.3	/	5.3%	-12.3%	4.7%
Cc1cccc(NCc2ccccc2O)c1	6.2	6.3	-6.6%	0.4%	22.4µM*	24.0%[38.3 µM]
O=S(=O)(c1ccc(Br)cc1)N1CCCC1c1nc2ccccc2s1 (stereo not drawn)	-100.0*	6.5	/	-14.4%	-8.9%	16.4%
Fc1ccc(Nc2ccc(-c3ccc(F)cc3)nn2)cc1	/	/	/	/	/	-10.7%
O=C(Nc1ccc(F)cc1F)c1cc(=O)n(-c2ccccc2)c(=O)[nH]1	/	/	/	/	/	20.5%
CCOc1ccc(-c2csc(/C(C#N)=C/c3ccc(Br)cc3)n2)cc1	/	-8.8	/	/	/	/
CC(=O)NCc1cc(-c2nn(C)c(=O)c3ccccc23)ccc1C	?	-5.0	10.4%	7.8%	-28.5%	24.9%[38.3 µM]
COc1ccc(/C=C2\SC(=O)NC2=S)cc1OC	-14.5	/	/	-12.4%	15.8µM*	16.6%
CNC(=O)Nc1cccc(C(F)(F)F)c1	-100.0*	-2.1	/	-4.1%	-9.7%	-7.0%
CCOc1ccc(N2C(=O)/C(=C\c3ccccc3OC)S(=O)(=O)C2c2cccc([N+](=O)[O-])c2)cc1 (stereo not drawn)	-15.5	/	/	1.1%	-14.8%	-6.1%
O=C(COc1ccc(S(=O)(=O)NC2CCCCC2)cc1Cl)NCc1ccc2c(c1)OCO2	2.0	-0.8	-6.1%	-6.0%	-20.7%	23.9%[38.3 µM]
O=C(C1CCCO1)N1CCN(Cc2nc3ccccc3c(=O)[nH]2)CC1 (stereo not drawn)	-135.3*	-4.7	-8.3%	-0.9%	-10.6%	26.0%[38.3 µM]
CCOc1ccc(/C=C2\SC(=S)NC2=O)cc1OC	/	/	/	/	/	12.8%
COC(=O)CNC(=O)CSc1nnc(C)c(=O)[nH]1	-29.3	9.1	/	2.8%	-10.6%	-4.2%
O=C(NC(=S)NCc1ccccc1)c1ccccc1F	43.6	2.7	?	?	-24.6%	-6.4%[38.3 µM]
